Results as given in publication PMC5540273 (PLoS ONE, 2017).

System: RIOK3
Conditions: concentration: 1 μM,replicates: in singlicate; n = 1
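Also: KINOMEscan kinase panel screen.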

Row | Compound | %Inh
1 | O=C(Nc1ccccc1)c1cccc(Oc2ccc3nccn3n2)c1 | 8%
2 | Cc1ccc(CC(=O)N2CCc3cc(-c4cn(C)c5ncnc(N)c45)ccc32)cc1 [GSK2634758] | 0%
3 | COC(=O)c1cccc(NC(=O)NC2CCN(c3ccnc(NCc4ccc(F)cc4)n3)CC2)c1 [GSK1379860] | 6%
4 | Cc1n[nH]c2cc(Nc3ccnc(Nc4cccc(CN5CCOCC5)c4)n3)ccc12 [GW682569] | 96.5%
5 | CCN1CCN(CCCC(=O)Nc2n[nH]c3nc(-c4ccc(O)cc4)c(Br)cc23)CC1 [SB-731579] | 9%
6 | COc1ccc(Nc2nccc(N3CCC(NC(=O)c4cccc(C#N)c4)C3)n2)cc1 (centres unmarked) [GSK1379730] | 5%
7 | C[C@@H](Oc1cc(-n2cnc3cc(-c4ccncc4)ccc32)sc1C(N)=O)c1ccccc1Cl [GSK479719] | 100%
8 | Cc1nnc(-c2ccc3occ(-c4ccc(S(C)=O)cc4)c3n2)o1 (centres unmarked) | 7%
9 | Cn1cc(-c2cccc3c(N)c(C(N)=O)nnc23)cn1 | 60%
10 | Cl.Nc1n[nH]c2cc(-c3ccccn3)ccc12 [GSK2189892] | 24%
11 | COc1cccc(CNC(=O)NC2CCN(c3ccnc(Nc4cc(OC)c(OC)c(OC)c4)n3)C2)c1 (centres unmarked) [GSK1379765] | 56%
12 | Cc1ccc(C(=O)Nc2ccc(Oc3ccc4nc(NC(=O)C5CC5)cn4c3)c(F)c2)c(=O)n1-c1ccccc1 | 9%
13 | Cc1cccc2c(-c3ccncc3)c(-c3ccc(F)cc3)nn12.Cl [GW461487] | 0%
14 | C[C@@H](Oc1cc(-n2cnc3ccc(-c4ccncc4)cc32)sc1C(N)=O)c1ccccc1Cl [GSK483724] | 73%
15 | CNC(=O)c1ccccc1Nc1nc(Nc2cccc(CS(C)(=O)=O)c2)ncc1C.O=CO [GSK1520489] | 91.8%
16 | COc1cc2c(Nc3ccc(NC(=O)c4ccccc4)cc3)ncnc2cc1OCCCN1CCOCC1 [GSK301329] | 21%
17 | O=C(Nc1ccc(Oc2ccc3nc(NC(=O)C4CC4)cn3n2)c(F)c1)c1cccn(-c2ccccc2)c1=O | 31%
18 | COc1cc(Nc2nccc(N3CCC(NC(=O)c4cccc(C#N)c4)C3)n2)cc(OC)c1OC (centres unmarked) [GSK1379751] | 89%
19 | CC(C)S(=O)(=O)N1CCN(Cc2ccc3c(c2)nc(NC(=O)c2ccsc2)n3C[C@H](O)c2ccccc2)CC1 [GW635815] | 25%

Row | Compound | %Inh
20 | Cn1ccc2ncnc(Oc3ccc(NC(=O)Nc4cccc(C(F)(F)F)c4)c(F)c3)c21 | 23%
21 | Cc1ccc2c(-c3ccnc(Nc4ccc(C(F)(F)F)cc4)n3)cnn2n1 [GW819776] | 22%
22 | C[C@@H]1CNc2c(sc3ccc4nc(-c5ccncc5)ccc4c23)C(=O)N1 | 5%
23 | Cn1ccc2ncnc(Oc3ccc(NC(=O)Nc4cccc(C(F)(F)F)c4)c(Cl)c3)c21 | 41%
24 | COc1cccc(OC)c1C(=O)Nc1cccc(-c2nn3ccccc3c2-c2ccnc(Nc3cccc(F)c3)n2)c1 [GSK361065] | 19%
25 | CN1CCN(CCCNc2nccc(-c3c(-c4ccc(F)cc4)nn4cc(C(N)=O)ccc34)n2)CC1 [GW622475] | 36%
26 | CCCC(=O)Nc1n[nH]c2ncccc12 [SB-601436] | 0%
27 | Cn1ccc2ncnc(Oc3ccc(NC(=O)Nc4cc(C(C)(C)C)on4)c(Cl)c3)c21 | 1%
28 | Cl.c1ccc(Oc2ccc(Nc3ccnc4cc(-c5ccc(CN6CCNCC6)o5)ccc34)cc2)nc1 [GW567142] | 0%
29 | CC(=O)Nc1ccc(-c2cc3ncnc(SCC(=O)O)c3s2)cc1 | 15%
30 | Cc1ccc(Nc2ccnc(Nc3ccc4c(c3)CS(=O)(=O)C4)n2)cc1O.Cl [GW579362] | 95.7%
31 | COc1cccc(C2=C(Nc3cccc(Cl)c3)C(=O)NC2=O)c1 [SB-341556] | 1%
32 | OCCn1cc(-c2cnc3nnn(Cc4ccc5ncccc5c4)c3n2)cn1 | 19%
33 | Cn1ccc2ncnc(Oc3ccc(NC(=O)Nc4cncc(C(F)(F)F)c4)c(Cl)c3)c21 | 19%
34 | CN(c1cccc(CNc2nc(Nc3ccc4c(c3)CC(=O)N4)ncc2C(F)(F)F)c1)S(C)(=O)=O | 70%
35 | Cl.Cl.NC[C@H](CC1CCCCC1)NC(=O)c1ccc(-c2ccnc3[nH]ccc23)s1 [GSK1581428] | 90.1%
36 | N#Cc1cccc(C(=O)NC2CCN(c3ccnc(Nc4ccc(F)cc4)n3)C2)c1 (centres unmarked) [GSK1379708] | 0%
37 | c1ccc(Oc2ccc(Nc3ccnc4ccc(-c5ccccn5)cc34)cc2)cc1 [GW407034] | 0%

System: RIPK1
Conditions: concentration: 1 μM,replicates: in singlicate; n = 1

Row | Compound | %Inh
38 | O=C(Nc1ccccc1)c1cccc(Oc2ccc3nccn3n2)c1 | 15%
39 | Cc1ccc(CC(=O)N2CCc3cc(-c4cn(C)c5ncnc(N)c45)ccc32)cc1 [GSK2634758] | 100%
40 | COC(=O)c1cccc(NC(=O)NC2CCN(c3ccnc(NCc4ccc(F)cc4)n3)CC2)c1 [GSK1379860] | 0%
41 | Cc1n[nH]c2cc(Nc3ccnc(Nc4cccc(CN5CCOCC5)c4)n3)ccc12 [GW682569] | 4%
42 | CCN1CCN(CCCC(=O)Nc2n[nH]c3nc(-c4ccc(O)cc4)c(Br)cc23)CC1 [SB-731579] | 0%
43 | COc1ccc(Nc2nccc(N3CCC(NC(=O)c4cccc(C#N)c4)C3)n2)cc1 (centres unmarked) [GSK1379730] | 0%
44 | C[C@@H](Oc1cc(-n2cnc3cc(-c4ccncc4)ccc32)sc1C(N)=O)c1ccccc1Cl [GSK479719] | 0%
45 | Cc1nnc(-c2ccc3occ(-c4ccc(S(C)=O)cc4)c3n2)o1 (centres unmarked) | 0%
46 | Cn1cc(-c2cccc3c(N)c(C(N)=O)nnc23)cn1 | 3%
47 | Cl.Nc1n[nH]c2cc(-c3ccccn3)ccc12 [GSK2189892] | 0%
48 | COc1cccc(CNC(=O)NC2CCN(c3ccnc(Nc4cc(OC)c(OC)c(OC)c4)n3)C2)c1 (centres unmarked) [GSK1379765] | 17%
49 | Cc1ccc(C(=O)Nc2ccc(Oc3ccc4nc(NC(=O)C5CC5)cn4c3)c(F)c2)c(=O)n1-c1ccccc1 | 99.9%
50 | Cc1cccc2c(-c3ccncc3)c(-c3ccc(F)cc3)nn12.Cl [GW461487] | 0%
51 | C[C@@H](Oc1cc(-n2cnc3ccc(-c4ccncc4)cc32)sc1C(N)=O)c1ccccc1Cl [GSK483724] | 40%
52 | CNC(=O)c1ccccc1Nc1nc(Nc2cccc(CS(C)(=O)=O)c2)ncc1C.O=CO [GSK1520489] | 21%
53 | COc1cc2c(Nc3ccc(NC(=O)c4ccccc4)cc3)ncnc2cc1OCCCN1CCOCC1 [GSK301329] | 0%
54 | O=C(Nc1ccc(Oc2ccc3nc(NC(=O)C4CC4)cn3n2)c(F)c1)c1cccn(-c2ccccc2)c1=O | 80%
55 | COc1cc(Nc2nccc(N3CCC(NC(=O)c4cccc(C#N)c4)C3)n2)cc(OC)c1OC (centres unmarked) [GSK1379751] | 0%
56 | CC(C)S(=O)(=O)N1CCN(Cc2ccc3c(c2)nc(NC(=O)c2ccsc2)n3C[C@H](O)c2ccccc2)CC1 [GW635815] | 20%

Row | Compound | %Inh
57 | Cn1ccc2ncnc(Oc3ccc(NC(=O)Nc4cccc(C(F)(F)F)c4)c(F)c3)c21 | 23%
58 | Cc1ccc2c(-c3ccnc(Nc4ccc(C(F)(F)F)cc4)n3)cnn2n1 [GW819776] | 29%
59 | C[C@@H]1CNc2c(sc3ccc4nc(-c5ccncc5)ccc4c23)C(=O)N1 | 0%
60 | Cn1ccc2ncnc(Oc3ccc(NC(=O)Nc4cccc(C(F)(F)F)c4)c(Cl)c3)c21 | 6%
61 | COc1cccc(OC)c1C(=O)Nc1cccc(-c2nn3ccccc3c2-c2ccnc(Nc3cccc(F)c3)n2)c1 [GSK361065] | 17%
62 | CN1CCN(CCCNc2nccc(-c3c(-c4ccc(F)cc4)nn4cc(C(N)=O)ccc34)n2)CC1 [GW622475] | 10%
63 | CCCC(=O)Nc1n[nH]c2ncccc12 [SB-601436] | 0%
64 | Cn1ccc2ncnc(Oc3ccc(NC(=O)Nc4cc(C(C)(C)C)on4)c(Cl)c3)c21 | 15%
65 | Cl.c1ccc(Oc2ccc(Nc3ccnc4cc(-c5ccc(CN6CCNCC6)o5)ccc34)cc2)nc1 [GW567142] | 0%
66 | CC(=O)Nc1ccc(-c2cc3ncnc(SCC(=O)O)c3s2)cc1 | 0%
67 | Cc1ccc(Nc2ccnc(Nc3ccc4c(c3)CS(=O)(=O)C4)n2)cc1O.Cl [GW579362] | 25%
68 | COc1cccc(C2=C(Nc3cccc(Cl)c3)C(=O)NC2=O)c1 [SB-341556] | 0%
69 | OCCn1cc(-c2cnc3nnn(Cc4ccc5ncccc5c4)c3n2)cn1 | 0%
70 | Cn1ccc2ncnc(Oc3ccc(NC(=O)Nc4cncc(C(F)(F)F)c4)c(Cl)c3)c21 | 0%
71 | CN(c1cccc(CNc2nc(Nc3ccc4c(c3)CC(=O)N4)ncc2C(F)(F)F)c1)S(C)(=O)=O | 3%
72 | Cl.Cl.NC[C@H](CC1CCCCC1)NC(=O)c1ccc(-c2ccnc3[nH]ccc23)s1 [GSK1581428] | 0%
73 | N#Cc1cccc(C(=O)NC2CCN(c3ccnc(Nc4ccc(F)cc4)n3)C2)c1 (centres unmarked) [GSK1379708] | 0%
74 | c1ccc(Oc2ccc(Nc3ccnc4ccc(-c5ccccn5)cc34)cc2)cc1 [GW407034] | 0%
